Source: PubChem BioAssay
TRHR agonist: activates the human TRH receptor | P34981 | TRHR cells, calcium flux fluo-8, FDSS agonist mode | activation, % at 2 µM | hit rate 0.18% among 360,000 | AID 493084; note: 0% is about no effect
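Steps: seed TRHR cells overnight; add fluo-8 no-wash Ca dye, RT 30 min–1.5 h; record 10 s baseline; pin-transfer compounds; monitor fluorescence 1 cycle/s for the agonist window. Calcium increases flag candidate agonists.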
D1 agonist: agonists of human D1 dopamine receptor | HEK293 T-REx D1 cells, calcium flux, agonist mode | activation, % at 2 µM | P21728 | hit rate 1% among 360,000; note: 0% is about no effect
Target sequence (P21728 whole entry, looked up): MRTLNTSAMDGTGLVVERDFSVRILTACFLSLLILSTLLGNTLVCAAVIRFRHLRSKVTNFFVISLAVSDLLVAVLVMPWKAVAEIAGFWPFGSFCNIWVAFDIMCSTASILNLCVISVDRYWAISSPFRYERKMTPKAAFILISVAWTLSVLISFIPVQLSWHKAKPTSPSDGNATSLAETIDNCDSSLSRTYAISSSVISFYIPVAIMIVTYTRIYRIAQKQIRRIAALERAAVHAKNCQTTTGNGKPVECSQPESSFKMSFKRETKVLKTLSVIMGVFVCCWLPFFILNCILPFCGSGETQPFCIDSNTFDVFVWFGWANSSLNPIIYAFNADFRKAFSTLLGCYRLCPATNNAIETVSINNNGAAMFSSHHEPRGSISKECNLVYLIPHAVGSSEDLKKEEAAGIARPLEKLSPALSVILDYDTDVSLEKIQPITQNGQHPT
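Tetracycline-induced HEK293 TREx D1 cells, force-coupled to calcium signalling, were dye-loaded with a no-wash calcium kit. Compound was pin-added after a 10 s baseline. Fluorescence was read kinetically at 1 cycle/s for 180 s, with calcium rises flagged as agonism.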
TRHR PAM: allosteric enhancers of human TRH receptor; P34981; AID 493056; enhancement, % at 2 µM; TRHR cells, fluo-8 calcium fluorescence, EC20 TRH enhancement; hit rate 0.66% among 360,000; in the data active = enhancement above about 30%; note: 0% is about no effect
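Enhancer read-out: after compound pinning and an initial kinetic agonist-mode read, an EC20 of TRH (10 nM final) was injected and fluo-8 calcium signal (Ex 480/Em 530) followed at 1 s/cycle for 100 cycles in TRHR-expressing cells.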
D1 PAM: enhances dopamine response at the human D1 receptor | P21728 | hit rate 0.036% among 360,000 | potentiation, % at 10 µM | HEK293 TREx D1 cells, calcium flux, dopamine EC20 potentiation; in the data active = potentiation above about 30%; note: 0% is about no effect
D1 antag: blocks dopamine activation of the human D1 receptor. P21728. HEK293 TREx D1 cells, calcium flux, dopamine EC80; stronger effect = lower value. activity change, negative = inhibition, % at 10 µM. hit rate 3.2% among 360,000; in the data active = activity change below about -30%; note: % is set by controls: 0 for no effect and ±100 for the full control effect
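Using tetracycline-induced force-coupled D1 Hek293 cells and a calcium dye, signals were followed for 180 s after compound, then for 180 s after EC80 dopamine, to detect inhibitors.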
The depositor's hits bear a star. Sampled rows, rich in hits. Any-hit rate of the full collection: about 4.6%. Cut-off read from the data, not from the text of the source, unless noted: active = activation above about 30%; inactive = the rest.

How did Cc1nc2ccc(S(=O)(=O)NC(C(=O)N3CCn4c3nc3ccccc34)C(C)C)cc2s1 (configuration not stated) do in these assays?
TRHR agonist: 1.4; D1 agonist: 0.6; TRHR PAM: -12.4; D1 PAM: -5.8; D1 antag: -54.9*

How did Cc1cc(C(=O)N2CCC(Cc3ccccc3)CC2)ccc1[N+](=O)[O-] do in these assays?
TRHR agonist: 0.0; D1 agonist: 0.9; TRHR PAM: -5.2; D1 PAM: -1.9; D1 antag: -31.7*

How did O=C(NCc1cccc(Cl)c1)c1cccc(C(F)(F)F)c1 do in these assays?
TRHR agonist: 0.1; D1 agonist: 2.5; TRHR PAM: 14.2; D1 PAM: -8.7; D1 antag: -33.2*

Results for CCNc1nc(C#N)nc2c1ncn2-c1cccc(Cl)c1 ?
TRHR agonist: 0.0; D1 agonist: 1.2; TRHR PAM: 0.5; D1 PAM: -5.3; D1 antag: -9.7

What do the screens show for `CCN(c1ccc(C)cc1C)S(=O)(=O)c1nnc(NC(=O)CC(C)C)s1`?
TRHR agonist: -0.4; D1 agonist: 3.5; TRHR PAM: 2.5; D1 PAM: -3.7; D1 antag: -24.0

How did COc1ccc(CCNC(=O)CSc2cn(Cc3ccccc3)c3ccccc23)cc1OC do in these assays?
TRHR agonist: 0.0; D1 agonist: 0.2; TRHR PAM: -6.9; D1 PAM: -5.9; D1 antag: -3.8

How did COC1=C/C(=C/c2c(N)n3nc(CC(=O)N4CCCCC4)sc3nc2=O)C=CC1=O do in these assays?
TRHR agonist: 23.0; D1 agonist: 21.6; TRHR PAM: 2.5; D1 PAM: -5.0; D1 antag: -4.0

Results for CCn1c(SCC(=O)Nc2nc3ccccc3s2)nnc1-c1ccc(Br)cc1 ?
TRHR agonist: 0.3; D1 agonist: 1.7; TRHR PAM: -0.1; D1 PAM: -3.5; D1 antag: -8.3

What do the screens show for `CCOc1ccc(NC(=O)Cn2c(=O)n(CCc3ccccc3)c(=O)c3c4c(sc32)CCCC4)cc1`?
TRHR agonist: 1.1; D1 agonist: -1.4; TRHR PAM: 10.7; D1 PAM: -1.9; D1 antag: -35.8*

How did CCS(=O)(=O)N1CCc2cc(C(=O)NCc3ccccc3)ccc21 do in these assays?
TRHR agonist: 1.0; D1 agonist: 0.0; TRHR PAM: 1.6; D1 PAM: 0.0; D1 antag: 0.7

How did CCOC(=O)c1ccc(NC(=S)NCc2ccccc2)cc1 do in these assays?
TRHR agonist: 0.6; D1 agonist: 21.7; TRHR PAM: -0.7; D1 PAM: -16.9; D1 antag: -56.0*

What do the screens show for `COc1ccc(Nc2ncc(C(=O)Nc3cccc(Cl)c3)c3ccccc23)cc1`?
TRHR agonist: 0.0; D1 agonist: 2.2; TRHR PAM: 3.3; D1 PAM: 0.7; D1 antag: -2.6

How did CCc1ccc(NCc2cc3cc4c(cc3n(CC(=O)Nc3ccc(OC)cc3)c2=O)OCO4)cc1 do in these assays?
TRHR agonist: 0.3; D1 agonist: -0.7; TRHR PAM: -3.0; D1 PAM: -2.9; D1 antag: -2.0

How did Cc1ccc(NC(=O)Cc2sc(C)nc2-c2ccc(C)cc2)cc1 do in these assays?
TRHR agonist: -0.5; D1 agonist: 1.1; TRHR PAM: 5.2; D1 PAM: -11.2; D1 antag: -34.8*

How did O=C(c1ccc(CS(=O)Cc2ccc(Cl)cc2)o1)N1CCN(c2ccccn2)CC1 (configuration not stated) do in these assays?
TRHR agonist: -0.3; D1 agonist: 1.4; TRHR PAM: -0.3; D1 PAM: -10.8; D1 antag: -36.4*

How did O=C(Nc1ccc(Cl)cc1)c1ccc2c(=O)n3c(nc2c1)CCCCC3 do in these assays?
TRHR agonist: -0.9; D1 agonist: 11.6; TRHR PAM: -7.6; D1 PAM: -15.8; D1 antag: -59.2*

How did CC#CC[N+](C)(C)CCCCCCCCCCCC do in these assays?
TRHR agonist: -0.3; D1 agonist: 34.4*; TRHR PAM: -2.5; D1 PAM: 3.0; D1 antag: 6.1

What do the screens show for `CC1(C)CC(=O)C2=C(C1)c1c(ccc3ccccc13)NC2c1ccco1` (configuration not stated)?
TRHR agonist: -1.0; D1 agonist: -1.4; TRHR PAM: -3.3; D1 PAM: 30.3*; D1 antag: -10.8

How did CC1(C)N([O-])C(c2ccccc2)=C[N+](=O)C1(C)C do in these assays?
TRHR agonist: -0.2; D1 agonist: 1.9; TRHR PAM: -2.8; D1 PAM: -8.0; D1 antag: -1.4

Results for O=C(OCCOc1cccc(Cl)c1)C1CCN(S(=O)(=O)c2ccccc2)CC1 ?
TRHR agonist: 3.2; D1 agonist: 30.1*; TRHR PAM: 6.1; D1 PAM: -1.4; D1 antag: -22.2

What do the screens show for `CCOC(=O)C1CCN(c2ncnc3c2c(-c2ccccc2)cn3-c2ccc(C)c(Cl)c2)CC1`?
TRHR agonist: -0.1; D1 agonist: -3.5; TRHR PAM: -6.7; D1 PAM: 0.7; D1 antag: -5.1

Results for NC(=O)[C@@H]1CCCNc2c(I)cc([N+](=O)[O-])cc2C(=O)N[C@@H](CCCN=C(N)N)C(=O)N[C@@H](CCCN=C(N)N)C(=O)N1 ?
TRHR agonist: 0.0; D1 agonist: -0.3; TRHR PAM: 10.3; D1 PAM: -4.4; D1 antag: -38.7*

How did Cc1ccc(CNC(=O)COc2cccc3c2OC(C)(C)C3)cc1 do in these assays?
TRHR agonist: -0.2; D1 agonist: 8.4; TRHR PAM: 25.3; D1 PAM: -3.2; D1 antag: -7.8

How did COc1ccccc1C(=O)NNC1=C(C(=O)C(F)(F)F)CCC1 do in these assays?
TRHR agonist: 0.6; D1 agonist: -1.5; TRHR PAM: 1.1; D1 PAM: -1.0; D1 antag: -8.7

Results for CCCCNC(=O)c1cnc2c(-c3ccc(OCC)c(OCC)c3)c(C)nn2c1-c1ccccc1 ?
TRHR agonist: -0.1; D1 agonist: 1.1; TRHR PAM: -2.2; D1 PAM: -2.3; D1 antag: 15.1

What do the screens show for `CC(C)Nc1nc(NC(C)(C)C)nc(Oc2ccc(=O)n(C)n2)n1`?
TRHR agonist: 0.4; D1 agonist: 47.2*; TRHR PAM: -1.7; D1 PAM: -0.1; D1 antag: 13.9

How did O=C(CCC1CCCCC1)Nc1nnc(C(F)(F)F)s1 do in these assays?
TRHR agonist: 4.2; D1 agonist: 6.6; TRHR PAM: 6.0; D1 PAM: -2.4; D1 antag: -8.6

What do the screens show for `CCCCCCCC[n+]1cccc(C(=O)N(CC)CC)c1`?
TRHR agonist: -0.8; D1 agonist: 1.3; TRHR PAM: 2.4; D1 PAM: 1.6; D1 antag: 10.2

What do the screens show for `COc1ccc(NC(=O)CCS(=O)(=O)c2ccc3nc(C)sc3c2)cc1OC`?
TRHR agonist: -0.1; D1 agonist: 1.5; TRHR PAM: -5.4; D1 PAM: -1.7; D1 antag: -13.1
